Sampled rows, rich in hits. Any-hit rate of the full collection: about 3.7%.
S2 tox = reduces viability in counter-screen for ATXN expression inhibitors; S2 cells (HEK-293 line with an ATXN2-luciferase reporter) viability, CellTiter-Fluor protease fluorescence, 24 h; Potency, µM (top dose mostly 56.7 µM), usual class: cytotoxic; 400,000 tested, 0.49% active; further: nearly all actives have a fitted effect of over 40% in size
ATXN2 expr inh = inhibitors of ATXN2 expression; HEK-293 ATXN2-luciferase reporter, luminescence, 24 h; Potency, µM (highest dose often 57 µM), inactives show at the highest dose activity change, negative = inhibition, usual class: inhibitors; 360,000 tested, 0.72% active; AID 1745845; further: on the % scale 0 is the no-effect control and ±100 the full control effect; nearly all actives have a fitted effect of over 55% in size
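qHTS (up to 57 uM final) was run with 24 h compound exposure of reporter cells at 37 °C. Each well was multiplexed: SteadyGlo luminescence measured ATXN2-luciferase expression after a fluorogenic Gly-Phe-AFC viability readout (25 uM final).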
GLP1R inv ag = acts as inverse agonist at human GLP-1 receptor | HEK293 GLP-1R CRE-luciferase, luminescence, 24 h; GLP-1R form is constitutively active | Potency, µM (titrated, usually from 38.3 µM), inactives show top-dose activity change, negative = inhibition, actives largely listed as inhibitors | 410,000 tested, 1.6% active | AID 624417; further: on the % scale 0 is the no-effect control and ±100 the full control effect; nearly all actives have a fitted effect of over 55% in size
Target sequence (P43220 whole entry, looked up): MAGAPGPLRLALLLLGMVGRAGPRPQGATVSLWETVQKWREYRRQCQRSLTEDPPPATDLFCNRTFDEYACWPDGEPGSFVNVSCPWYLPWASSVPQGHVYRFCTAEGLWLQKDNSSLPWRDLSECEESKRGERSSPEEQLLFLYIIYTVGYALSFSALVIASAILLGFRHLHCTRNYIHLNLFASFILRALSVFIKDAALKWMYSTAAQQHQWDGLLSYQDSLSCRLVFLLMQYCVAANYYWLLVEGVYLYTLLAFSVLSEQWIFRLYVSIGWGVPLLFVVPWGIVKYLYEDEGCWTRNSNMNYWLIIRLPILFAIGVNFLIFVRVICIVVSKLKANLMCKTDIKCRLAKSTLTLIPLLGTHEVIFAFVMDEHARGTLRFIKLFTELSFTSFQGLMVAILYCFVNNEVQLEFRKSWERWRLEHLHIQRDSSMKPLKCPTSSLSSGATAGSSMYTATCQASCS
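HEK293 cells stably co-expressing a cAMP-responsive luciferase reporter and constitutively active GLP-1R were seeded, incubated 12 h, then exposed to compounds for 24 h at 37 C. Luminescence was read 12 min after detection reagent; inverse agonists lower signal.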
HepG2 tox = kills HepG2 cells in TGF-b inhibitor counter-screen; HepG2 CAGA-GFP viability, ATP luminescence, 18 h; Potency, µM (highest dose often 46.1 µM), for inactives: at the top dose activity change, negative = cytotoxicity, usual class: cytotoxic; 410,000 tested, 0.76% active; AID 588856
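HepG2 CAGA-GFP cells (1000/well, DMEM with 1% FBS) received compound, then TGF-beta at 500 pg/mL final, and were incubated 18 hours at 37 degrees C. Viability was read by CellTiter-Glo luminescence. Media-only wells were set as complete cell-killing and DMSO as no toxicity.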
GLP-1R agonist = GLP-1 receptor (human) agonism. HEK293 GLP-1R CRE-luciferase, luminescence, 4-6 h; cells express a hypersensitive GLP-1R form. Potency, µM (highest dose often 45.6 µM), for the others: top-dose activation, actives largely listed as activators. 380,000 tested, 0.007% active. P43220. AID 624172; further: % of control where 0% means no effect
TGFb inhibitor = blocks TGF-b signaling; 410,000 tested, 1.2% active; HepG2 CAGA-GFP TGF-b/SMAD3 reporter, GFP fluorescence, 18 h; TGF-beta stimulated, 500 pg/mL final; AID 588855; Potency, µM (doses to about 46.1 µM), without a hit: at the highest dose activity, negative = inhibition, actives largely listed as inhibitors; further: on the % scale 0 is the no-effect control and ±100 the full control effect; nearly all actives have a fitted effect of over 65% in size
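TGF-beta reporter screen: HEPG2 CAGA-GFP, 1% FBS, 500 pg/mL TGF-beta final, 18 h; per-cell GFP summed per well; curves fitted and categorized by class.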
Numbers without * were called inactive; i = inactive; u = inconclusive; x = no result given; [ ] = another dose, or the depositor's remark. The call rests on the fitted dose curve; in most records, active means well fitted curve in the direction sought with a large enough effect; inconclusive means small, poorly fitted or top-dose-only effect, or another doubt; inactive means no such curve, though single readings can be large; an effect the other way counts as inactive or inconclusive. Potency means the concentration at half of the fitted maximal effect.

SMILES	S2 tox	ATXN2 expr inh	GLP1R inv ag	HepG2 tox	GLP-1R agonist	TGFb inhibitor
CC(C)N1CCc2c(sc(NC(=O)c3ccc(S(=O)(=O)N4CCc5ccccc54)cc3)c2C(N)=O)C1	u	u	u	12.6µM*	9.7%	u
Nc1c(C(=O)NCCc2ccccc2)sc2nc(N3CCOCC3)c3c(c12)CCCC3	i	-20.2%	8.91µM*	12.9%	21.5%	-3.2%
Cc1ccc(C(=O)N2CCCC(N3CCN(c4cccc(C(F)(F)F)c4)CC3)C2)s1 (stereo not drawn)	u	x	u	-44.5%	-0.5%	11.2µM*
CCN1CCN(c2ccc(Cl)cc2NC(=O)c2ccco2)CC1	i	x	u	-18.6%	-9.6%	18.6%
CCC[N+](C)(C)c1ccc(/C=C/c2ccnc3ccccc23)cc1	x	x	x	-50.1%	x	2µM*
CCCCC(CC)CNC(=O)CCCc1nnc2n(CCC)c(=O)c3sccc3n12 (stereo not drawn)	17.8µM*	-37.3%	u	-21.7%	x	u
CC(C)=CCC/C(C)=C\CC/C(C)=C\CC/C=C(\C)CC/C=C(\C)CCC=C(C)C	x	x	x	x	-5.2%	x
CCN(CC)C(=O)C1=C(C)N(Cc2ccc(C(C)(C)C)cc2)C(=O)C(CC(=O)NCC2CCCCC2)C1 (stereo not drawn)	28.2µM*	u	u	-40.2%	0.5%	u
COc1ccc(OC)c(-c2nnc3ccc(-c4ccc(OC)c(O[C@@H]5CCOC5)c4)nn23)c1	x	27.3µM*	x	x	x	x
CCC1(C2CCN(C(=O)c3ccc(C)c(C)c3)CC2)NC(=O)N(CCc2scnc2C)C1=O (stereo not drawn)	i	x	x	x	x	x
COc1cc(Nc2nn(-c3ccc(OC(F)(F)F)cc3)nc2C(C)=O)cc(OC)c1	x	x	10.2%	-3.7%	x	-0.4%
O=C(CN1CCN(S(=O)(=O)c2ccc(Br)cc2)CC1)Nc1ccc2c(c1)OCCO2	i	3.6%	u	-22.0%	-0.3%	-5.7%
Cc1ccccc1Cn1cc(NC(=O)c2cc3nc(-c4ccco4)cc(C(F)(F)F)n3n2)cn1	i	-10.5%	u	-4.1%	-5.0%	-9.4%
O=C(Nc1cc(S(=O)(=O)N2CCCCC2)ccc1Cl)c1ccccc1NS(=O)(=O)c1ccc(F)cc1	u	u	2.82µM*	-29.0%	-10.8%	3.55µM*
O=C(CSc1nc(-c2ccccc2)nc2c1Cc1ccccc1O2)N1CCCCC1	u	11.3%	-0.7%	8.1%	x	11.1%
Clc1ccccc1C1=Nn2c(nnc2-c2ccncc2)SC1	i	10.7%	1.12µM*	-26.2%	-9.7%	u
O=C(Nc1nc2cc3c(cc2s1)OCCO3)C1=COCCO1	i	u	u	8.91µM*	-1.5%	-13.1%
CN(C)C(=O)c1cccc(-c2cnc3c(NC=O)cc(-c4ccccc4N(C)C)cn23)c1	i	u	37.3%	-34.5%	23.2%	-20.6%
Cc1cc(C(=O)Nc2ccccc2-c2nc(CNC(=O)c3sc(C)nc3C)c(C)o2)c(C)o1	i	x	x	x	x	x
COc1cccc(-c2cnc3c(NC=O)cc(-c4ccccc4)cn23)c1	i	0.0%	u	-30.5%	11.8%	8.91µM*
Cc1cc(N2CCN(C)CC2)nc2ccc(NC(=O)Nc3cccc(Cl)c3)cc12	x	u	10µM*	-107.0%	x	u
CCCCCCCCCCCCc1ccc(S(=O)(=O)Nc2nncs2)cc1	x	3.4%	x	x	x	x
FC(F)(F)c1cccc(NC(=S)N(CCCN2CCCC2)Cc2cccn2Cc2ccc(Cl)cc2)c1	28.2µM*	15.8µM*	6.31µM*	12.6µM*	2.7%	u
CCCCOc1ccccc1C1CC(=O)Nc2cc(C)c(C)cc21 (stereo not drawn)	u	u	12.6µM*	-66.3%	x	u
CNC[C@@H](Cc1ccccc1)NC[C@@H](CC1CCCCC1)NCCCc1ccccc1	20µM*	u	1.2%	12.6µM*	-20.8%	u
SMILES	S2 tox	ATXN2 expr inh	GLP1R inv ag	HepG2 tox	GLP-1R agonist	TGFb inhibitor
CCCn1c(CN2CCN(c3ccc(OC)cc3)CC2)nc2c1c(=O)[nH]c(=O)n2C	i	-27.5%	11.3%	-11.7%	7.2%	-16.8%
Cc1ccc(N(CC(=O)Nc2ccc(Br)cc2)S(=O)(=O)c2cccs2)cc1	i	-1.4%	6.0%	-34.0%	0.1%	-5.7%
CCN(CC)C(=O)CSc1n[nH]c(=O)n1CCc1ccccc1	i	5.1%	7.5%	-7.2%	3.4%	-9.0%
O=C(C1CCC(Cn2c(=S)[nH]c3ccccc3c2=O)CC1)N1CCN(c2ccccc2)CC1 (stereo not drawn)	i	-24.0%	3.55µM*	-41.1%	-10.6%	-7.8%
CC(C)=CCc1c2c(c3occ(-c4ccc(O)c(O)c4)c(=O)c3c1O)C=CC(C)(C)O2	u	22.4µM*	u	8.91µM*	-1.0%	10µM*
COc1ccc(-n2c3c(cc(C(=O)NNc4ccccc4C)c2=O)C(=O)CC(C)(C)C3)cc1	i	-10.1%	u	-4.0%	11.2%	12.6%
CN1CCN(CCCNC(=O)CCN2C(=O)COc3ccccc32)CC1	i	5.2%	-4.7%	9.0%	9.9%	8.0%
COc1ccc(N=C2C(=Nc3ccc(OC)cc3)N(c3ccc(OC)cc3)C(=S)N2c2ccccc2)cc1	u	30.3%	-16.8%	-10.9%	-2.6%	-18.9%
Cc1ccc(NC(=O)CN2C(=O)CC(c3ccco3)Sc3ccccc32)cc1Cl (stereo not drawn)	u	-15.3%	19.6%	-1.5%	-1.9%	19.1%
C=CCC[C@@H](Cc1ccc(F)cc1)C(=O)OC[C@H](C)NC(=O)[C@@H](CC=C)CC(=O)N(CCO)Cc1ccccc1	u	u	u	-20.7%	5.1%	12.6µM*
CNC(=O)c1cnc2sc(N3CCCCCC3)nn2c1=O	x	x	1.3%	6.3%	x	0.0%
O=C1OCCN1C(=O)[C@H]1[C@H](c2ccc([N+](=O)[O-])cc2)C(c2cccc(Cl)c2)=NN1c1ccc(Br)cc1	u	-2.8%	u	-25.9%	-2.8%	u
CCN(CC)CCCNC(=O)c1cc2c(-c3cccc(OC)c3)nn(C)c2s1	i	x	u	-39.5%	-7.1%	19.7%
COc1cccc(CN2C(=O)NC(C)(C3CCN(Cc4ccc(C)o4)CC3)C2=O)c1OC (stereo not drawn)	i	x	x	x	x	x
CCCCCCN(C(=O)CCl)c1ccccc1	u	x	u	-114.6%	-3.9%	22.4µM*
CCC(=O)N/C(N)=N/c1nc2ccccc2o1	i	41.9%	-12.8%	1.4%	6.7%	-9.1%
O=C(c1ccc(Cl)cc1)C1CCN(Cc2ccccc2)CC1	i	x	u	-7.8%	-1.0%	2.2%
O=C(C#Cc1ccccc1)c1ccccc1	u	x	u	12.6µM*	-5.3%	10µM*
CN1CCN(c2cccc3c2S(=O)(=O)N[C@H](Cc2ccccc2)CO3)CC1	i	-8.3%	3.2%	x	7.3%	x
COc1cccc(C(=O)Nc2nc(SCc3ccc(Cl)cc3)n[nH]2)c1	i	20.4%	u	15.8µM*	3.4%	0.0%
O=C(/C=C/c1ccc(OC2CSC2)cc1)c1ccccc1	u	u	u	6.31µM*	-12.8%	u

Bioassay records from PubChem BioAssay.
